# Only some compounds are listed: those with a hit (about 11% of all), similar ones and a draw of the others.
# VDR inhibitor – inhibitors of human vitamin D receptor. P11473. VDR-SRC2-3 peptide fluorescence polarization, 2 h. Potency, µM, without a hit: max response, negative = inhibition, most hits filed as inhibitors. 0.93% of 400,000 active; further: on the % scale 0 is the no-effect control and ±100 the full control effect
#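 Measured by FP: displacement of SRC2-3 coactivator peptide from VDR by library compounds, following a two-hour ambient incubation.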
# BAZ2B inh – BAZ2B (human) inhibition. Q9UIF8. AlphaScreen BAZ2B-H3K14Ac peptide displacement. Potency, µM (doses to about 114 µM), without a hit: top-dose activity change, negative = inhibition, most hits filed as inhibitors. 4.4% of 360,000 active. AID 504333; further: on the % scale 0 is the no-effect control and ±100 the full control effect; nearly all actives have a fitted effect of over 60% in size
#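 Protein-peptide AlphaScreen: BAZ2B 50 nM, b-H3K14Ac 50 nM, 1x PBS pH 7.4 + 0.01% Tween-20. Preincubation 30 min RT; cpd 30 min RT (top 110 uM); beads 20 min RT, light-protected.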
# JMJD2A Tudor inh – JMJD2A Tudor domain (human) inhibition; AlphaScreen JMJD2A-Tudor / H3K4me3 peptide binding; 4.4% of 390,000 active; Potency, µM (top dose mostly 114 µM), for the others: at the highest dose activity change, negative = inhibition, most hits filed as inhibitors; O75164; further: on the % scale 0 is the no-effect control and ±100 the full control effect; nearly all actives have a fitted effect of over 50% in size
# PLK1 PBD inh – blocks phosphopeptide binding to human PLK1 polo-box domain | Potency, µM, without a hit: max response, negative = inhibition, actives largely listed as inhibitors | AID 720504 | 2.8% of 360,000 active | Plk1 PBD binding of FITC phosphopeptide, fluorescence polarization; further: series mostly up to about 57 µM; on the % scale 0 is the no-effect control and ±100 the full control effect; nearly all actives have a fitted effect of over 65% in size
# Target sequence (P53350 whole entry, looked up, the tested form may be a part): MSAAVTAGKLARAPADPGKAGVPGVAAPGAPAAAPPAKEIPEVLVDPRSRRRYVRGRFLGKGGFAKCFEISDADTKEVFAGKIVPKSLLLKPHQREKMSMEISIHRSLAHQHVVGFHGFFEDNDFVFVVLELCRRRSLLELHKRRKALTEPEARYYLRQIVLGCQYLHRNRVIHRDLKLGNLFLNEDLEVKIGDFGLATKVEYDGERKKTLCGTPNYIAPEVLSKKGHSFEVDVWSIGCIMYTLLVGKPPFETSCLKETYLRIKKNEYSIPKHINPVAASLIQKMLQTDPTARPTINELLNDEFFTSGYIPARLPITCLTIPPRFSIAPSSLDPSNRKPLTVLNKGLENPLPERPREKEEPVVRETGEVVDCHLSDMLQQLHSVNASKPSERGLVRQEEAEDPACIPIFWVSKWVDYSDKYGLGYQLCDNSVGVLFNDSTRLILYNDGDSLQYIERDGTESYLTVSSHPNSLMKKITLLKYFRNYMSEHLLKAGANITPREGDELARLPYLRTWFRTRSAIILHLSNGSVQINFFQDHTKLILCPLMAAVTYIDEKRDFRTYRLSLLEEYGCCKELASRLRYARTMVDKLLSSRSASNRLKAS
# G9a inh – blocks human histone lysine methyltransferase G9a. AID 504332. G9a H3K9 monomethylation, AlphaScreen, 2 h. Q96KQ7. Potency, µM (doses to about 102 µM), inactives show at the top dose activity, negative = inhibition, hits mostly inhibitors. 8.8% of 350,000 active; further: on the % scale 0 is the no-effect control and ±100 the full control effect; nearly all actives have a fitted effect of over 75% in size
#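 AlphaScreen detection with an anti-monomethyl H3K9 antibody quantified product after a 2 h room-temperature reaction containing 500 nM biotinylated H3K9 peptide, 20 µM SAM and 20 nM enzyme, which had been preincubated 15 min with compound.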
# HP1b chromo inh – inhibitors of HP1-beta chromodomain binding to methylated histone tails; P83916; 0.56% of 390,000 active; AID 540317; Potency, µM (series often up to 114 µM), for inactives: top-dose activity change, negative = inhibition, actives largely listed as inhibitors; AlphaScreen HP1-beta / biotin-H3K9me3 peptide binding; further: nearly all actives have a fitted effect of over 70% in size
#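 AlphaScreen: HP1-beta (50 nM) preformed 30 min with biotin-H3(1-18)K9me3 peptide (50 nM) in PBS pH 7.4, 0.01% Tween-20. Compound added for 30 min at RT, then streptavidin donor/nickel chelate acceptor beads (10 ug/mL) for 30 min.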
# * hit, by the source's call; ? = inconclusive; . = no result shown; [ ] = another dose, or the depositor's remark. The call rests on the fitted dose curve; in most records, active means well fitted curve in the direction sought with a large enough effect; inconclusive means small, poorly fitted or top-dose-only effect, or another doubt; inactive means no such curve, though single readings can be large; an effect the other way counts as inactive or inconclusive. Potency means the concentration at half of the fitted maximal effect.
SMILES,VDR inhibitor,BAZ2B inh,JMJD2A Tudor inh,PLK1 PBD inh,G9a inh,HP1b chromo inh
CC(=O)c1ccc(OCC(=O)N2CCCC2c2ccc3c(c2)OCCCO3)cc1 (stereo not drawn),-14%,.,-4%,-1%,.,21%
CCOc1ccc(NC(=O)COC(=O)CCN2C(=O)C3CC=CCC3C2=O)cc1OCC (stereo not drawn),-1%,?,?,7%,4µM*,-21%
CC1CN(S(=O)(=O)c2cccc(C(=O)Nc3ccccc3N3CCCC3)c2)CC(C)O1 (stereo not drawn),2%,-33%,?,0%,50µM*,-18%
CCn1c(C)nc2cc(C(=O)NNC(=S)Nc3ccc(OC)cc3)ccc21,-6%,-3%,-8%,-22%,40µM*,26%
CC(C)[C@@H]1NC(=O)c2cc([N+](=O)[O-])cc(I)c2NCCC[C@@H](C(N)=O)NC(=O)[C@H](CO)NC1=O,4%,?,-18%,0%,40µM*,32%
CCCS(=O)(=O)NC(=O)C1(C)CCN(C(=O)c2ccccc2F)C1 (stereo not drawn),.,.,.,-7%,.,.
COc1ccc(NC=O)c(C(=O)CCNC(C)=O)c1,1%,.,.,.,.,.
CC(=O)NC(CC(=O)NC1CCCCC1)c1ccccc1 (stereo not drawn),-8%,-5%,-11%,-9%,10µM*,14%
CCOc1ccccc1CNC(=O)c1nn(CC)cc1[N+](=O)[O-],-9%,5%,-13%,-6%,6%[59 µM],22%
COc1cccc(NC(=O)c2c(-c3ccc(C)cc3)nnc3ccccc23)c1,-2%,-4%,0%,.,-2%[59 µM],39%
CCOC(=O)C1CCCN(S(=O)(=O)c2ccc3[nH]c(=O)oc3c2)C1 (stereo not drawn),11%,-15%,-20%,.,7%[59 µM],11%
COc1cccc(OC)c1C(=O)Nc1cccc(-c2cn3ccsc3n2)c1,5%,-26%,-23%,.,5%[59 µM],13%[57 µM]
CCOC(=O)c1cccc(Nc2cc(C)nc(C)n2)c1,13%,-21%,-16%,.,8%[59 µM],40%
O=C1NC(=O)/C(=C/c2ccco2)N1,-19%,9%,-1%,.,6%[0.501 µM],45%
CC(C)(C)S(=O)N1Cc2cc(C(=O)NCc3ccc4c(c3)OCO4)nc(-c3cccc(-c4cc5ccccc5o4)c3)c2[C@@H]1CCO (stereo partly drawn),.,.,.,-6%,.,.
Cn1ccnc1Sc1cc(Cl)ccc1[N+](=O)[O-],1%,-18%,-21%,-7%,-4%,20%
CCOc1ccc(NC(=O)Cn2c(=O)n(Cc3ccccc3)c(=O)c3c4c(sc32)CN(C(C)=O)CC4)cc1,-6%,-13%,-12%,.,-20%[59 µM],30%
COc1ccc(CNCc2cc(OC)ccc2OC)cc1,7%,56µM*,28µM*,3%,13µM*,-20%
O=C(C[n+]1cc(Br)cc2ccccc21)c1ccccc1,-28%,?,?,-18%,45µM*,8%
CC(=O)NC1C(=O)N(CCN2CCOCC2)c2ccc(Br)cc21 (stereo not drawn),?,10µM*,8.9µM*,-12%,3.2µM*,?
C/C=C/c1cc(CN2CCN(c3ccccc3)CC2)c(O)c(OC)c1,3%,.,?,-1%,?,-1%
N#CC1=CC2CN(Cc3ccccc3)C1C1C(=O)N(c3ccccc3)C(=O)C21 (stereo not drawn),7%,.,-2%,0%,.,61%
CC(=O)N1CCc2[nH]c3ccccc3c2C1,15%,-36%,-10%,-11%,-38%,0%
COc1ccc(-n2nnnc2CNC(=O)c2ccc(S(=O)(=O)N3CCOCC3)cc2)cc1,-8%,7%,-11%,-9%,-7%[0.501 µM],12%
Cc1ccc(CN2CCNC(=O)C2CC(=O)N(C)C2CCOCC2)cc1 (stereo not drawn),-14%,3%,-8%,-2%,50µM*,40%
SMILES,VDR inhibitor,BAZ2B inh,JMJD2A Tudor inh,PLK1 PBD inh,G9a inh,HP1b chromo inh
CCOc1ccc(Cl)cc1S(=O)(=O)N1CCC(C(=O)NCC2CCCO2)CC1 (stereo not drawn),4%,5%,-3%,-26%,4%,-1%
O=C(NCCc1ccccc1)C1CC(=O)N(C2CCCCC2)C1 (stereo not drawn),16%,7%,-14%,-13%,105%,11%
CN(C)S(=O)(=O)c1ccc(/C(O)=C2/C(=O)C(=O)N(Cc3cccnc3)C2c2cccs2)cc1 (stereo not drawn),-30%,-13%,-17%,-12%,40µM*,36%
Nc1cccc(-n2nnnc2CN2CCOCC2)c1,45µM*,-24%,?,11µM*,2%[59 µM],-6%
O=C1OCC(c2ccccc2)=C1c1ccccc1,1%,3%,-8%,0%,-6%[59 µM],11%
O=c1[nH]c(/C=C\c2cccs2)nc(O)c1[N+](=O)[O-],4%,-30%,?,?,?,-8%
COc1ccc(CC(=O)NNC(=S)Nc2ccccc2)cc1Cl,-1%,?,-22%,-10%,50µM*,10%
CCOC(=O)CCC(=O)Nc1nnc2n1CCS2,5%,?,40µM*,.,13µM*,-7%[57 µM]
CCOC(=O)c1cc(C#N)c(N2CCN(c3ccc(OC)cc3)CC2)[nH]c1=O,7%,?,-27%,-10%,5µM*,5%
CCOC(=O)c1cnc(-n2nc(C)cc2C)nc1Nc1cccc(C(=O)O)c1,13%,4%,89µM*,0%,10µM*,31%
COc1ccc(N2CCN(C(=O)C(=O)c3c(C)n(C)c4ccccc34)CC2)cc1,2%,?,?,-2%,5µM*,-18%
Cc1ccc(/C(O)=C2/C(=O)C(=O)N(CCCn3ccnc3)C2c2ccccn2)cc1 (stereo not drawn),.,-19%,.,.,8%,.
Cc1ccc(S(=O)(=O)ON2C(=O)c3ccccc3C2=O)c(C)c1,18µM*,13%,50µM*,7.5µM*,7.9µM*,45µM*
O=c1cc2oc3cc(O)c(O)cc3c(-c3ccccc3[N+](=O)[O-])c-2cc1O,-7%,1.1µM*,0.71µM*,-24%,1.4µM*,0.79µM*
O=C(CSc1nnc(Nc2ccccc2)s1)NCc1cccs1,-1%,0%,-4%,-7%,40µM*,31%
COc1ccc(COC(=O)Nc2cn(C)nc2C(F)(F)F)cc1,14%,-10%,0%,2%,-24%,34%
Cc1cc(NC(=O)CSc2nnc(-c3ccc(O)cc3)o2)no1,16%,-2%,-28%,1%,.,41%
O=C(c1ccc2c(=O)n(Cc3ccco3)c(=S)[nH]c2c1)N1CCN(Cc2ccccc2)CC1,2%,1%,-26%,-5%,-4%[59 µM],6%
O=C(NC(=S)Nc1cccc(Cl)c1N1CCCCC1)c1cccs1,1%,-28%[57.1 µM],56µM*,-1%,-26%,?
C=CC(=O)Nc1cccc(Oc2ccnc(Nc3ccc(N4CCN(C)CC4)cc3)n2)c1,9%,.,45µM*,-13%,.,?
COc1cc(/C=N/NC(=O)CC#N)cc(Br)c1O,?,50µM*,35µM*,11µM*,1%,?
C=CCSc1nc2c(N)ncnc2n1C1OC(CO)C(O)C1O (stereo not drawn),.,.,.,-8%,.,.
O=C1C(=O)N(Cc2cccnc2)C(c2ccc(Br)cc2)/C1=C(\O)c1ccc2c(c1)OCCO2 (stereo not drawn),11%,-14%,-14%,-1%,10%[59 µM],18%

# Source: PubChem BioAssay (National Center for Advancing Translational Sciences (NCATS))
